From the supplement of paper PMC8728848
This is one part of a sample in which the strongest signals are shown more often than they occur.

B1: TbCVNHOa (Tuber borchii), Q5MK11 (protein)
chain: GSHIGPYMSYADSSRNAVLTNGGRTLRAECRNADGNWVTSELDLDTCIGNPNGFLGWGMQNFSHSSEDIKLEEGGRKLTCRPKTVDGGFRERQGIDLNRIQNVNGRLVFQ
B2: ASA (Allium sativum) (protein)
chain: KAHEKERMGRNTPSAKLMSIAAVAAILTILASTCMARNLLTNGEGLYAGQSLNVEPYHFIMQEDCNLVLYDHSTAVWATNTDIPGKKECRAVLQSDGNFVVYDADGRPLWASHSVRGNGNYVLVLQEDGNVVIYGSDIWSTGTYVKAARGPVVVAMNGTVDGGSLIRPVIVNKNHVPVIRKVGTLSRNILRNDEGLYAGQSLDVEPYHFIMHEDCNLVLYDHSTAVWASNTDIPGKKGCKAVLQSDGNFVVYDAEGRSLWASHSVRGNGNYVLVLQEDGNVVIYGSDIWSTDTYRKSARGPVIRKVGTLAGAA

How the values were obtained:
Assay in all cases: glycan array binding signal (z-score within array); higher = stronger binding
Conditions in all cases: glycan notation: IUPAC condensed, linker removed
[1] = biological target: Fuc(a1-2)Gal
In short: (§1)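 The binding signal is a Z-score computed within each array and averaged over linkers. Arrays of the same protein sequence at different concentrations or buffers were also averaged together. Data originate from 3228 arrays in the Consortium for Functional Glycomics database, kept only where the protein sequence was available.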

[2] = biological target: Fuc(a1-2)Gal(b1-3)GalNAc(b1-3)Gal(b1-4)Glc
In short: as §1

[3] = biological target: Gal(b1-3)GalNAc(b1-3)Gal(b1-4)Glc
In short: as §1

[4] = biological target: Gal(b1-3)GalNAc(b1-4)Gal(b1-4)Glc
In short: as §1

[5] = biological target: Gal(b1-4)Glc
In short: as §1

[6] = biological target: Gal(b1-4)GlcNAc
In short: as §1

[7] = biological target: Gal(b1-4)GlcNAc(b1-3)Gal(b1-4)Glc
In short: as §1

[8] = biological target: Gal(b1-4)GlcNAc(b1-3)Gal(b1-4)GlcNAc(b1-3)Gal(b1-4)GlcNAc
In short: as §1

[9] = biological target: GalNAc(b1-4)GlcNAc
In short: as §1

[10] = biological target: GlcNAc(a1-3)Gal(b1-4)GlcNAc
In short: as §1

[11] = biological target: GlcNAc(a1-6)Gal(b1-4)GlcNAc
In short: as §1

[12] = biological target: GlcNAc(b1-3)Gal
In short: as §1

[13] = biological target: GlcNAc(b1-3)Gal(b1-3)GalNAc
In short: as §1

[14] = biological target: GlcNAc(b1-6)Gal(b1-4)GlcNAc
In short: as §1

[15] = biological target: Man(a1-2)Man(a1-2)Man(a1-3)Man
In short: as §1

[16] = biological target: Neu5Gc(a2-3)Gal(b1-4)GlcNAc
In short: as §1

[17] = biological target: Fuc(a1-2)Gal(b1-4)[Fuc(a1-3)]GalNAc(b1-3)Gal(b1-4)[Fuc(a1-3)]GlcNAc(b1-3)Gal(b1-4)[Fuc(a1-3)]GalNAc
In short: as §1

[18] = biological target: Fuc(a1-3)[Gal(b1-4)]GlcNAc(b1-4)Gal(b1-4)[Fuc(a1-3)]GlcNAc(b1-4)Gal(b1-4)[Fuc(a1-3)]GlcNAc
In short: as §1

[19] = biological target: Gal(b1-3)GalNAc
In short: as §1

[20] = biological target: Gal(b1-3)GalNAc(b1-3)Gal(b1-4)GlcNAc
In short: as §1

[21] = biological target: Gal(b1-3)[GlcNAc(b1-6)]GalNAc
In short: as §1

[22] = biological target: Gal(b1-4)GlcNAc(b1-3)GalNAc
In short: as §1

[23] = biological target: Gal4S6S(b1-4)GlcNAc
In short: as §1

[24] = biological target: Glc(a1-6)Glc(a1-6)Glc
In short: as §1

[25] = biological target: Man(a1-2)Man(a1-3)[Man(a1-2)Man(a1-6)]Man
In short: as §1

[26] = biological target: Man(a1-2)Man(a1-3)[Man(a1-3)[Man(a1-6)]Man(a1-6)]Man(b1-4)GlcNAc(b1-4)GlcNAc
In short: as §1

[27] = biological target: Man(a1-3)[Man(a1-6)]Man(a1-6)[Man(a1-3)]Man(b1-4)GlcNAc(b1-4)GlcNAc
In short: as §1

[28] = biological target: Man(a1-3)[Man(a1-6)]Man(b1-4)GlcNAc(b1-4)GlcNAc
In short: as §1

[29] = biological target: Neu5Ac(a2-3)Gal(b1-3)GalNAc(b1-3)Gal(a1-4)Gal(b1-4)Glc
In short: as §1

[30] = biological target: Neu5Ac(a2-3)[GalNAc(b1-4)]Gal(b1-4)GlcNAc
In short: as §1

[31] = biological target: Neu5Gc(a2-3)Gal(b1-4)Glc
In short: as §1

Binder | glycan array binding signal (z-score) [1] | glycan array binding signal (z-score) [2] | glycan array binding signal (z-score) [3] | glycan array binding signal (z-score) [4] | glycan array binding signal (z-score) [5] | glycan array binding signal (z-score) [6] | glycan array binding signal (z-score) [7] | glycan array binding signal (z-score) [8] | glycan array binding signal (z-score) [9] | glycan array binding signal (z-score) [10] | glycan array binding signal (z-score) [11] | glycan array binding signal (z-score) [12] | glycan array binding signal (z-score) [13] | glycan array binding signal (z-score) [14] | glycan array binding signal (z-score) [15] | glycan array binding signal (z-score) [16] | glycan array binding signal (z-score) [17] | glycan array binding signal (z-score) [18] | glycan array binding signal (z-score) [19] | glycan array binding signal (z-score) [20] | glycan array binding signal (z-score) [21] | glycan array binding signal (z-score) [22] | glycan array binding signal (z-score) [23] | glycan array binding signal (z-score) [24] | glycan array binding signal (z-score) [25] | glycan array binding signal (z-score) [26] | glycan array binding signal (z-score) [27] | glycan array binding signal (z-score) [28] | glycan array binding signal (z-score) [29] | glycan array binding signal (z-score) [30] | glycan array binding signal (z-score) [31]
B1 | -0.262 | 3.46 | 5.6 | -0.271 | -0.264 | -0.238 | 2.73 | -0.058 | -0.239 | -0.293 | -0.292 | -0.283 | -0.222 | -0.247 | 3.86 | -0.209 |  |  |  |  |  |  |  |  |  |  |  |  |  |  | 
B2 | -0.156 |  |  |  |  |  |  |  | -0.151 |  |  |  |  |  | 6.7 |  | -0.081 | -0.229 | -0.222 | -0.231 | -0.211 | -0.23 | -0.222 | -0.228 | 2.2 | 6.08 | 5.45 | 6.64 | -0.228 | -0.172 | -0.208
